From PubChem BioAssay (NCATS)
Several values for one entry are separate records, joined by “and”; a condition that tells them apart may be missing. Equal values may be shown once. Records with an inconclusive call do not appear. More than one record can exist for a structure, and the calls need not agree. Activity calls are given as the source filed them. The call rests on the fitted dose curve; in most records, active means well fitted curve in the direction sought with a large enough effect; inconclusive means small, poorly fitted or top-dose-only effect, or another doubt; inactive means no such curve, though single readings can be large; an effect the other way counts as inactive or inconclusive.

Tests used:
CRL-7250 = normal cell line; experiment: Cytotoxic Profiling of Annotated Libraries Using Quantitative High-Throughput Screening (AID 1296008); conditions: Five cell lines viability, CellTiter-Glo ATP luminescence, 48-72 h; max response: active compounds read low; further: nearly all actives have a fitted effect of over 60% in size; further: potency means the concentration at half of the fitted maximal effect
Method in brief: (§1)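 Cells exposed to compounds for 48 or 72 hr at 37 degrees Celsius. Viability read as ATP-coupled luminescence with CellTiter-Glo after 10 min at room temperature.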

NIH3T3 = experiment: as above; conditions: Five cell lines viability, CellTiter-Glo ATP luminescence, 48-72 h; max response: active compounds read low
Method in brief: as §1

MCC-13 = experiment: qHTS assay to identify novel small-molecules to repurpose for Merkel cell carcinoma treatment (AID 1296009); conditions: MCC and control cell lines, CellTiter-Glo viability, 72 h; series mostly up to 46 µM; further: nearly all actives have a fitted effect of over 60% in size; further: potency means the concentration at half of the fitted maximal effect
Method in brief: (§2)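 Cells were treated for 72 hr at 37 degree celsius with compounds in 8- or 11-point dose response. Viability was read by CellTiter-Glo luminescence, normalized to no-cell (cytotoxicity) and DMSO controls.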

MCC-26 = experiment: as above; conditions: MCC and control cell lines, CellTiter-Glo viability, 72 h; series mostly up to 46 µM
Method in brief: as §2

MKL-1 = experiment: as above; conditions: MCC and control cell lines, CellTiter-Glo viability, 72 h; series mostly up to 46 µM
Method in brief: as §2

MKL-2 = experiment: as above; conditions: MCC and control cell lines, CellTiter-Glo viability, 72 h; series mostly up to 46 µM
Method in brief: as §2

C33A = experiment: Primary qHTS to identify gynecologic anti-cancer compounds using libraries of approved drugs and bioactive compounds (AID 1345084); conditions: Gynecologic cancer cell panel viability, ATPlite luminescence, 48 h; series mostly up to 57.5 µM; further: nearly all actives have a fitted effect of over 55% in size
Method in brief: (§3)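 Cell viability after 48 h drug treatment, ATPlite luminescence readout; five doses.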

Es-2 = experiment: as above; conditions: Gynecologic cancer cell panel viability, ATPlite luminescence, 48 h; series mostly up to 57.5 µM
Method in brief: as §3

Hek293T [1] = experiment: as above; conditions: Gynecologic cancer cell panel viability, ATPlite luminescence, 48 h, control line for the selectivity index; series mostly up to 57.5 µM
Method in brief: as §3

HEK293 = experiment: Cytotoxic Profiling of Annotated Libraries Using Quantitative High-Throughput Screening (AID 1296008); conditions: Five cell lines viability, CellTiter-Glo ATP luminescence, 48-72 h; max response: active compounds read low; further: nearly all actives have a fitted effect of over 60% in size; further: potency means the concentration at half of the fitted maximal effect
Method in brief: as §1

UISO = experiment: qHTS assay to identify novel small-molecules to repurpose for Merkel cell carcinoma treatment (AID 1296009); conditions: MCC and control cell lines, CellTiter-Glo viability, 72 h; series mostly up to 46 µM; further: nearly all actives have a fitted effect of over 60% in size; further: potency means the concentration at half of the fitted maximal effect
Method in brief: as §2

WaGa = experiment: as above; conditions: MCC and control cell lines, CellTiter-Glo viability, 72 h; series mostly up to 46 µM
Method in brief: as §2

CAOV3 = experiment: Primary qHTS to identify gynecologic anti-cancer compounds using libraries of approved drugs and bioactive compounds (AID 1345084); conditions: Gynecologic cancer cell panel viability, ATPlite luminescence, 48 h; series mostly up to 57.5 µM; further: nearly all actives have a fitted effect of over 55% in size
Method in brief: as §3

CASKI = experiment: as above; conditions: Gynecologic cancer cell panel viability, ATPlite luminescence, 48 h; series mostly up to 57.5 µM
Method in brief: as §3

HeLa = experiment: as above; conditions: Gynecologic cancer cell panel viability, ATPlite luminescence, 48 h; series mostly up to 57.5 µM
Method in brief: as §3

HaCat [2] = experiment: Cytotoxic Profiling of Annotated Libraries Using Quantitative High-Throughput Screening (AID 1296008); conditions: Five cell lines viability, CellTiter-Glo ATP luminescence, 48-72 h; max response: active compounds read low; further: nearly all actives have a fitted effect of over 60% in size; further: potency means the concentration at half of the fitted maximal effect
Method in brief: as §1

KB-3-1 = experiment: as above; conditions: Five cell lines viability, CellTiter-Glo ATP luminescence, 48-72 h; max response: active compounds read low
Method in brief: as §1

HACAT [3] = experiment: qHTS assay to identify novel small-molecules to repurpose for Merkel cell carcinoma treatment (AID 1296009); conditions: MCC and control cell lines, CellTiter-Glo viability, 72 h; at 44.8 µM (top of the series) unless noted; further: nearly all actives have a fitted effect of over 60% in size; further: potency means the concentration at half of the fitted maximal effect
Method in brief: as §2

HEK293T [4] = experiment: as above; conditions: MCC and control cell lines, CellTiter-Glo viability, 72 h; at 44.8 µM (top of the series) unless noted
Method in brief: as §2
On the % scale 0 is the no-effect control and ±100 the full control effect.

COc1ccc2c(c1OC)C(=O)O[C@@H]2[C@H]1c2c(cc3c(c2OC)OCO3)CCN1C
inactive: max response (CRL-7250) 4.94% | max response (NIH3T3) -0.798% | Potency (MCC-13) | Potency (MCC-26) | Potency (MKL-1) | Potency (MKL-2) | Potency (C33A) | Potency (Es-2) | Potency (Hek293T [1])

Brc1c(NC2=NCCN2)ccc2nccnc12
inactive: max response (CRL-7250) -13% | max response (HEK293) -12.5% | max response (NIH3T3) -5.35% | Potency (MCC-13) | Potency (MCC-26) | Potency (MKL-1) | Potency (MKL-2) | Potency (UISO) | Potency (WaGa) | Potency (C33A) | Potency (CAOV3) | Potency (CASKI) | Potency (Es-2) | Potency (HeLa) | Potency (Hek293T [1])

CC(=O)[C@@]1(O)CC[C@H]2[C@@H]3CCC4=CC(=O)CC[C@]4(C)[C@H]3CC[C@@]21C
inactive: outcome (CRL-7250) | max response (HaCat [2]) 1.18% | max response (KB-3-1) -5.68% | max response (NIH3T3) 2.18% | Potency (MCC-13) | Potency (MCC-26) | Potency (MKL-1) | Potency (MKL-2) | Potency (UISO) | Potency (WaGa) | Potency (C33A) | Potency (CAOV3) | Potency (CASKI) | Potency (Es-2) | Potency (Hek293T [1])

CNCCC(Oc1ccccc1OC)c1ccccc1 (stereo not drawn)
inactive: max response (CRL-7250) -0.295% | max response (HaCat [2]) 1.07% | max response (KB-3-1) 0.271% | max response (NIH3T3) -6.28% | Potency (MCC-13) | Potency (MCC-26) | Potency (MKL-1) | Potency (MKL-2) | Potency (UISO) | Potency (WaGa) | Potency (C33A) | Potency (CASKI) | Potency (Es-2) | Potency (HeLa) | Potency (Hek293T [1])

Cc1nnc(SCC2=C(C(=O)O)N3C(=O)[C@@H](NC(=O)Cn4cnnn4)[C@H]3SC2)s1
inactive: outcome (HEK293) | outcome (HaCat [2]) | max response (NIH3T3) -2.45% | outcome (HACAT [3]) | outcome (HEK293T [4]) | Potency (MCC-13) | Potency (MCC-26) | Potency (MKL-1) | Potency (UISO) | Potency (C33A) | Potency (CAOV3) | Potency (CASKI) | Potency (Es-2) | Potency (HeLa) | Potency (Hek293T [1])
active: Potency (MKL-2) 13.3 µM

CCCN1C[C@H](CSC)C[C@@H]2c3cccc4[nH]cc(c34)C[C@H]21
inactive: max response (CRL-7250) -3.21% and -8.84% | max response (HaCat [2]) 4.81% and -5.73% | max response (KB-3-1) 9.69% | outcome (KB-3-1) | max response (NIH3T3) -7.31% | Potency (MCC-13) | Potency (MCC-26) | Potency (MKL-1) | Potency (MKL-2) | Potency (UISO) | Potency (WaGa) | Potency (C33A) | Potency (CAOV3) | Potency (CASKI) | Potency (Es-2) | Potency (HeLa) | Potency (Hek293T [1])
active: Potency (NIH3T3) 21.1 µM

Cc1nc2sccn2c(=O)c1CCN1CCC(=C(c2ccc(F)cc2)c2ccc(F)cc2)CC1
inactive: outcome (CRL-7250) | max response (HaCat [2]) -3.76% | max response (KB-3-1) -12.7% | max response (NIH3T3) -6.97% | Potency (MCC-13) | Potency (MCC-26) | Potency (MKL-1) | Potency (UISO) | Potency (C33A) | Potency (CAOV3) | Potency (CASKI) | Potency (Es-2) | Potency (Hek293T [1])

CCCC(C(=O)OCCN(CC)CC)(c1ccccc1)c1ccccc1
active: Potency (UISO) 26.6 µM
inactive: max response (CRL-7250) -17.9% | max response (HaCat [2]) -7.15% | max response (KB-3-1) -8.71% | max response (NIH3T3) -27.5% | Potency (MCC-26) | Potency (CASKI)

O=C(CCCN1CCC(O)(c2cccc(C(F)(F)F)c2)CC1)c1ccc(F)cc1
inactive: max response (CRL-7250) -19.1% | max response (HaCat [2]) 0.0234% | max response (KB-3-1) -16.4% | Potency (MCC-13) | Potency (MCC-26) | Potency (UISO) | Potency (WaGa) | Potency (C33A) | Potency (CAOV3) | Potency (CASKI) | Potency (Es-2) | Potency (HeLa) | Potency (Hek293T [1])

CNCCCN1c2ccccc2CCc2ccccc21
inactive: outcome (HaCat [2]) | outcome (HACAT [3]) | Potency (MCC-13) | Potency (MCC-26) | Potency (C33A) | Potency (Es-2) | Potency (Hek293T [1])
